Experimental data published in PubChem BioAssay AID1159580 (chemical genetic matrix, 2015).
Values joined by “and” are separate entries in the source; they are usually repeats but may differ in a detail not shown here. Identical values can stand only once. About 2,000 (36%) of roughly 5,500 compounds were called active. Another 18% or so got no clear call; they are omitted. Cut-off read from the data, not from the text of the source: active = normalized growth mostly below about 0.91 (no sharp cut-off); inconclusive = no clear call, values can overlap the other calls; inactive = mostly above about 0.92. Some of the results follow.

Assay: chemical genetic growth profiling, strain panel (AID 1159580);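 note: tested at 20 µM; growth read once vehicle control cultures reached saturation at 30 °C; 1 = growth at the plate median or of vehicle wells; lower values mean less growth of the strain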
Settings: growth OD
[1] = S. cerevisiae deletion strains, locus YDL101C, strain DUN1, stronger effect = lower value
[2] = S. cerevisiae deletion strains, locus YGR052W, strain FMP48, stronger effect = lower value
[3] = S. cerevisiae deletion strains, locus YHR030C, strain SLT2, stronger effect = lower value
[4] = S. cerevisiae deletion strains, locus YHR079C, strain IRE1, stronger effect = lower value
[5] = S. cerevisiae deletion strains, locus YHR082C, strain KSP1, stronger effect = lower value
[6] = S. cerevisiae deletion strains, locus YJL095W, strain BCK1, stronger effect = lower value
[7] = S. cerevisiae deletion strains, locus YJR066W, strain TOR1, stronger effect = lower value
[8] = S. cerevisiae deletion strains, locus YKL203C, strain TOR2, stronger effect = lower value
[9] = S. cerevisiae deletion strains, locus YLR113W, strain HOG1, stronger effect = lower value
[10] = S. cerevisiae deletion strains, locus YNL207W, strain RIO2, stronger effect = lower value
[11] = S. cerevisiae deletion strains, locus YOR119C, strain RIO1, stronger effect = lower value
[12] = S. cerevisiae deletion strains, locus YOR231W, strain MKK1, stronger effect = lower value
[13] = S. cerevisiae deletion strains, locus YPL256C, strain CLN2, stronger effect = lower value
[14] = S. cerevisiae deletion strains, locus YBR229C, strain ROT2, stronger effect = lower value
[15] = S. cerevisiae deletion strains, locus YEL061C, strain CIN8, stronger effect = lower value
[16] = S. cerevisiae deletion strains, locus YGR078C, strain PAC10, stronger effect = lower value
[17] = S. cerevisiae deletion strains, locus YHR087W, strain rtc3, stronger effect = lower value
[18] = S. cerevisiae deletion strains, locus YJR043C, strain POL32, stronger effect = lower value
[19] = S. cerevisiae deletion strains, locus YJR075W, strain HOC1, stronger effect = lower value
[20] = S. cerevisiae deletion strains, locus YKL190W, strain CNB1, stronger effect = lower value
[21] = S. cerevisiae deletion strains, locus YLR039C, strain RIC1, stronger effect = lower value
[22] = S. cerevisiae deletion strains, locus YLR058C, strain SHM2 (second series), stronger effect = lower value
[23] = S. cerevisiae deletion strains, locus YLR085C, strain ARP6, stronger effect = lower value
[24] = S. cerevisiae deletion strains, locus YLR262C, strain YPT6, stronger effect = lower value
[25] = S. cerevisiae deletion strains, locus YML094W, strain GIM5, stronger effect = lower value
[26] = S. cerevisiae deletion strains, locus YMR219W, strain ESC1, stronger effect = lower value
[27] = S. cerevisiae deletion strains, locus YMR263W, strain SAP30, stronger effect = lower value
[28] = S. cerevisiae deletion strains, locus YNL153C, strain GIM3, stronger effect = lower value
[29] = S. cerevisiae deletion strains, locus YNL298W, strain CLA4 (second series), stronger effect = lower value
[30] = S. cerevisiae deletion strains, locus YNL322C, strain KRE1, stronger effect = lower value
[31] = S. cerevisiae deletion strains, locus YNR030W, strain Alg12, stronger effect = lower value
[32] = S. cerevisiae deletion strains, locus YOL006C, strain TOP1, stronger effect = lower value
[33] = S. cerevisiae deletion strains, locus YPL055C, strain LGE1, stronger effect = lower value
[34] = S. cerevisiae deletion strains, locus YPL241C, strain CIN2, stronger effect = lower value
[35] = S. cerevisiae deletion strains, locus YPR135W, strain CTF4, stronger effect = lower value

Measured: normalized growth

COc1ccc(Nc2nc(NC(=O)Nc3ccc(Cl)cc3)n[nH]2)cc1
active: [9] 0.813 | [13] 0.797
inactive: S. cerevisiae deletion strains, locus YAR019C, strain CDC15, stronger effect = lower value 0.996 | S. cerevisiae deletion strains, locus YBL105C, strain PKC1, stronger effect = lower value 0.994 | S. cerevisiae deletion strains, locus YBR135W, strain CKS1, stronger effect = lower value 1 | S. cerevisiae deletion strains, locus YBR136W, strain MEC1, stronger effect = lower value 0.992 | S. cerevisiae deletion strains, locus YBR160W, strain CDC28, stronger effect = lower value 1 | S. cerevisiae deletion strains, locus YDL017W, strain CDC7, stronger effect = lower value 1 | S. cerevisiae deletion strains, locus YDL028C, strain MPS1, stronger effect = lower value 0.986 | [1] 1 | S. cerevisiae deletion strains, locus YDL108W, strain KIN28, stronger effect = lower value 0.982 | S. cerevisiae deletion strains, locus YDL132W, strain cdc53, stronger effect = lower value 0.99 | S. cerevisiae deletion strains, locus YDL214C, strain PRR2, stronger effect = lower value 0.867 | S. cerevisiae deletion strains, locus YDR052C, strain DBF4, stronger effect = lower value 1 | S. cerevisiae deletion strains, locus YDR054C, strain cdc34, stronger effect = lower value 1 | S. cerevisiae deletion strains, locus YDR226W, strain ADK1, stronger effect = lower value 0.994 | S. cerevisiae deletion strains, locus YDR477W, strain SNF1, stronger effect = lower value 0.809 | S. cerevisiae deletion strains, locus YER123W, strain YCK3, stronger effect = lower value 0.715 | S. cerevisiae deletion strains, locus YER133W, strain GLC7, stronger effect = lower value 0.757 | S. cerevisiae deletion strains, locus YFL009W, strain cdc4, stronger effect = lower value 0.994 | S. cerevisiae deletion strains, locus YFL029C, strain CAK1, stronger effect = lower value 0.998 | S. cerevisiae deletion strains, locus YFR003C, strain YPI1, stronger effect = lower value 0.996 | S. cerevisiae deletion strains, locus YFR019W, strain FAB1, stronger effect = lower value 0.866 | S. cerevisiae deletion strains, locus YFR028C, strain CDC14, stronger effect = lower value 0.988 | S. cerevisiae deletion strains, locus YGR040W, strain KSS1, stronger effect = lower value 0.789 | [2] 0.788 | S. cerevisiae deletion strains, locus YGR092W, strain DBF2, stronger effect = lower value 0.793 | [3] 0.887 | [4] 0.893 | [5] 0.868 | S. cerevisiae deletion strains, locus YHR205W, strain SCH9, stronger effect = lower value 0.842 | S. cerevisiae deletion strains, locus YIL147C, strain SLN1, stronger effect = lower value 0.979 | [6] 0.861 | S. cerevisiae deletion strains, locus YJL128C, strain PBS2, stronger effect = lower value 0.957 | S. cerevisiae deletion strains, locus YJL157C, strain FAR1, stronger effect = lower value 0.88 | S. cerevisiae deletion strains, locus YJR016C, strain ILV3, stronger effect = lower value 0.991 | S. cerevisiae deletion strains, locus YJR066W, strain TOR1 (second series), stronger effect = lower value 0.758 | [7] 0.929 | S. cerevisiae deletion strains, locus YKL048C, strain ELM1, stronger effect = lower value 0.854 | S. cerevisiae deletion strains, locus YKL067W, strain YNK1, stronger effect = lower value 0.876 | S. cerevisiae deletion strains, locus YKL101W, strain HSL1, stronger effect = lower value 0.83 | S. cerevisiae deletion strains, locus YKL193C, strain SDS22, stronger effect = lower value 0.991 | [8] 0.892 | S. cerevisiae deletion strains, locus YLR133W, strain CKI1, stronger effect = lower value 0.795 | S. cerevisiae deletion strains, locus YLR403W, strain SFP1, stronger effect = lower value 0.742 | S. cerevisiae deletion strains, locus YML070W, strain DAK1, stronger effect = lower value 0.846 | S. cerevisiae deletion strains, locus YMR001C, strain CDC5, stronger effect = lower value 1 | S. cerevisiae deletion strains, locus YMR205C, strain PFK2 (second series), stronger effect = lower value 0.782 | S. cerevisiae deletion strains, locus YMR277W, strain FCP1, stronger effect = lower value 0.991 | S. cerevisiae deletion strains, locus YNL006W, strain LST8, stronger effect = lower value 1.02 | S. cerevisiae deletion strains, locus YNL020C, strain ARK1, stronger effect = lower value 0.811 | S. cerevisiae deletion strains, locus YNL161W, strain CBK1, stronger effect = lower value 0.998 | S. cerevisiae deletion strains, locus YNL183C, strain NPR1, stronger effect = lower value 0.763 | [10] 0.992 | S. cerevisiae deletion strains, locus YNL222W, strain SSU72, stronger effect = lower value 0.993 | S. cerevisiae deletion strains, locus YNL307C, strain MCK1 (second series), stronger effect = lower value 0.832 | S. cerevisiae deletion strains, locus YOL078W, strain AVO1, stronger effect = lower value 0.991 | S. cerevisiae deletion strains, locus YOL136C, strain PFK27, stronger effect = lower value 0.848 | S. cerevisiae deletion strains, locus YOR061W, strain CKA2, stronger effect = lower value 0.741 | [11] 0.853 | [12] 0.94 | S. cerevisiae deletion strains, locus YOR329C, strain SCD5, stronger effect = lower value 1 | S. cerevisiae deletion strains, locus YPL031C, strain PHO85, stronger effect = lower value 0.749 | S. cerevisiae deletion strains, locus YPL153C, strain RAD53, stronger effect = lower value 0.756 | S. cerevisiae deletion strains, locus YPL204W, strain HRR25, stronger effect = lower value 0.795 | S. cerevisiae deletion strains, locus YPL209C, strain IPL1, stronger effect = lower value 0.996 | S. cerevisiae deletion strains, locus YPR025C, strain CCL1, stronger effect = lower value 0.99 | S. cerevisiae deletion strains, locus YPR106W, strain ISR1, stronger effect = lower value 0.991 | S. cerevisiae deletion strains, locus YPR111W, strain DBF20, stronger effect = lower value 0.981 | S. cerevisiae deletion strains, strain NNK1, stronger effect = lower value 0.99 | S. cerevisiae deletion strains, strain TSCII, stronger effect = lower value 1

Nc1ccc(Oc2ccc(Cl)cc2C2CCCCC2)nc1
active: [14] 0.821 | [1] 0.897 | [15] 0.845 | [16] 0.855 | [3] 0.181 and 0.708 | [4] 0.794 | [5] 0.766 | [17] 0.702 | [18] 0.852 | [7] 0.787 | [19] 0.689 | [20] 0.658 | [21] 0.386 | [22] 0.915 | [23] 0.451 | [24] 0.355 | [25] 0.636 | [26] 0.935 | [27] 0.824 | S. cerevisiae deletion strains, locus YMR307W, strain GAS1, stronger effect = lower value 0.162 | [28] 0.905 | [29] 0.528 | [31] 0.601 | [32] 0.728 | [33] 0.745 | [34] 0.675 | [13] 0.748 | [35] 0.365
inactive: [2] 0.796 | [6] 0.849 | S. cerevisiae deletion strains, locus YKL171W, strain NNK1, stronger effect = lower value 0.889 | [8] 0.92 | [9] 0.705 | [10] 0.918 | [30] 0.945 | [11] 0.879 | [12] 0.941

Cc1cc(Cl)ccc1Oc1ccc(N)cn1
active: [3] 0.486 | [20] 0.928 | [21] 0.541 | [23] 0.602 | [24] 0.544 | [35] 0.602
inactive: S. cerevisiae deletion strains, locus YAL013W, strain DEP1, stronger effect = lower value 0.989 | [14] 0.977 | [1] 0.971 | S. cerevisiae deletion strains, locus YDR150W, strain NUM1, stronger effect = lower value 0.898 | [15] 0.993 | [16] 0.984 | [17] 0.989 | [18] 0.977 | [19] 0.952 | [22] 0.986 | [25] 0.878 | [26] 0.992 | [27] 0.92 | S. cerevisiae deletion strains, locus YNL128W, strain TEP1, stronger effect = lower value 1 | [28] 0.99 | [29] 0.891 | [30] 1.01 | [31] 0.981 | [32] 0.938 | [33] 0.889 | [34] 0.917 | S. cerevisiae strains, strain wild type, stronger effect = lower value 0.953
